The full data set covers some 7,900 targets. This sample favours those with a hit. About 0.6% of all pairs of compound and target were hits.
Each target was assayed with C1COCCN1CCN2C3=CC=CC=C3N=C2NC(=O)C4=CC(=CC=C4)[N+](=O)[O-] [IRAK-1-4 Inhibitor I] (assay: log2 fold change, soluble protein after heating vs DMSO (PISA); higher = thermal stabilisation; K562 cells, 10 uM, 30 min; active = over 0.2 and 3.5 SD of the protein, either way, in both replicates (recomputed)).
Outline: (§1)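 K562 cells (2×10^6 cells/mL) were treated with 10 μM compound for 30 min, and aliquots were heated for 3 min over 48°C-58°C. Pooled aliquots were extracted in PBS with 0.5% NP-40 at 4°C, and the supernatant after 21,000xg for 90 min was measured by TMTpro 16plex LC-MS/MS with channel sums equalised. Reported thermal stability, relative to control samples and from duplicates, is a log2 fold change.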

UniProt Q8NBX0, sequence (Q8NBX0 whole entry, looked up): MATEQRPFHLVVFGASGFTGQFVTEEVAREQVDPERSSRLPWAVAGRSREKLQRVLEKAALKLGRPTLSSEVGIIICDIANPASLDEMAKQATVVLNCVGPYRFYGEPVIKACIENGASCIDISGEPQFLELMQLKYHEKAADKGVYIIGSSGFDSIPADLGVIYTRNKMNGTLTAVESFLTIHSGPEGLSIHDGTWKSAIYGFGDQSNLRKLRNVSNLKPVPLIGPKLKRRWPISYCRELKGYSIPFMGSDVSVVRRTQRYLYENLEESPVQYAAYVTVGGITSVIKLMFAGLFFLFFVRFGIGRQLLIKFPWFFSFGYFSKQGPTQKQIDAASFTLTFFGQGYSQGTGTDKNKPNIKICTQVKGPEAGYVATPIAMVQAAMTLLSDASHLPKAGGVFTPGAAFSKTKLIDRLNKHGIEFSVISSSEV
UniProt Q9UKM9, sequence (Q9UKM9 whole entry, looked up): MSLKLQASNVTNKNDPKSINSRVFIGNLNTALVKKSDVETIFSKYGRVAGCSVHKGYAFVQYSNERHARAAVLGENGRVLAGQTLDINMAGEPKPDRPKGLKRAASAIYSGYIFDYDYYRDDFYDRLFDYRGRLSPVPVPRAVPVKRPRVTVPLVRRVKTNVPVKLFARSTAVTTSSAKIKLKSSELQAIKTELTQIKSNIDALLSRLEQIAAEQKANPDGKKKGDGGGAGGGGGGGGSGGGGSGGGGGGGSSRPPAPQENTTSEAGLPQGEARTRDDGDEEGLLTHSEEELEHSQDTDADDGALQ
UniProt Q92930, sequence (Q92930 whole entry, looked up): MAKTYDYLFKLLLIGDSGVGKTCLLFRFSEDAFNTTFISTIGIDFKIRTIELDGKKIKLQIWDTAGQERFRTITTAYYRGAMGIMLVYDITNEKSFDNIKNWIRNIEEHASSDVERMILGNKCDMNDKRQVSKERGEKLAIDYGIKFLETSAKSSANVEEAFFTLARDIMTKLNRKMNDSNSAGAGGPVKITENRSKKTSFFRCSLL
UniProt Q8N0T1, sequence (Q8N0T1 whole entry, looked up): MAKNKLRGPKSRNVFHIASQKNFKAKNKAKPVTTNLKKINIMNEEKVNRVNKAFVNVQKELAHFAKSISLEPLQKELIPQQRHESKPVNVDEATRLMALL
UniProt O43665, sequence (O43665 whole entry, looked up): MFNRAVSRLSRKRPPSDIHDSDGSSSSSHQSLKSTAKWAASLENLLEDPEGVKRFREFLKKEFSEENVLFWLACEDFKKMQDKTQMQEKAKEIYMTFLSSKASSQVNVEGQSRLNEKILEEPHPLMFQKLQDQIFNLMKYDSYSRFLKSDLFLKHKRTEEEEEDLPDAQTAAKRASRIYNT
UniProt Q99590, sequence (Q99590 whole entry, looked up): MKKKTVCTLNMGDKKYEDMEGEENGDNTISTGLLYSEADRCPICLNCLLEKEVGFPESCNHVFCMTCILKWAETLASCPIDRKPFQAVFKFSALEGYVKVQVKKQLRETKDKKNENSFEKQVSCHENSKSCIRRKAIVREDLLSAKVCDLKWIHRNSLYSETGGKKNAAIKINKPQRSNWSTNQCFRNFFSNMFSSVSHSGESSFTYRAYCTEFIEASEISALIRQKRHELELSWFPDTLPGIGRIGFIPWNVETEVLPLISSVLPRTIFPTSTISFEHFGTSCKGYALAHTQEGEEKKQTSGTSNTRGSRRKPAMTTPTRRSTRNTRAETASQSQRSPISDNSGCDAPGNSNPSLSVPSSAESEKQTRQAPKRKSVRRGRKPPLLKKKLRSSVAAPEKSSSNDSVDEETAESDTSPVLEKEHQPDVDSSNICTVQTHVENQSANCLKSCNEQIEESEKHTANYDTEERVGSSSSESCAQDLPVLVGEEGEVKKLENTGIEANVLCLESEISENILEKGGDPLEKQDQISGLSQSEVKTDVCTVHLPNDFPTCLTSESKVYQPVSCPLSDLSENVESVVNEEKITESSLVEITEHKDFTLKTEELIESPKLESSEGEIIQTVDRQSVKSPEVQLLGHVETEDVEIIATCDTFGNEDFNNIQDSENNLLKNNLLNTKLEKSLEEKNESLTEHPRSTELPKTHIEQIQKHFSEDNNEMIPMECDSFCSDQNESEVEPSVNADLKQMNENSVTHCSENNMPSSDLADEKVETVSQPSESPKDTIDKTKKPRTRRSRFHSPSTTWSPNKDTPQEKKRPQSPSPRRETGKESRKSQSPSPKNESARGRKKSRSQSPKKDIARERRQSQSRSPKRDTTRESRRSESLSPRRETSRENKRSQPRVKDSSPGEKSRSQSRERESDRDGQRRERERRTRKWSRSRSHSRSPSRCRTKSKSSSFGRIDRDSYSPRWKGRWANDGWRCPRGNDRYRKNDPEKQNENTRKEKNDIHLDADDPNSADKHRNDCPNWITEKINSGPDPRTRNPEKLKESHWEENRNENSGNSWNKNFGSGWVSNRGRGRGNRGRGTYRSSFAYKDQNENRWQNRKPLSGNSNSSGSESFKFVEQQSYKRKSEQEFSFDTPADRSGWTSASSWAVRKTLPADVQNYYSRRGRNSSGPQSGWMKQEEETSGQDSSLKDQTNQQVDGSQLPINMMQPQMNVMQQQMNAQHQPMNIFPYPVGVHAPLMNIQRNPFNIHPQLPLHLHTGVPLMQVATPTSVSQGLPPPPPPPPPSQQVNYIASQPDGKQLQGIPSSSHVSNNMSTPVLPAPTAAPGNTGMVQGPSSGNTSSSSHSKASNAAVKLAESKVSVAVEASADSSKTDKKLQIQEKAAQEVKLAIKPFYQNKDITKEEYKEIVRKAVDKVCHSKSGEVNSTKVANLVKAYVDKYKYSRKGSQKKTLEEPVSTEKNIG
UniProt Q5VZM2, sequence (Q5VZM2 whole entry, looked up): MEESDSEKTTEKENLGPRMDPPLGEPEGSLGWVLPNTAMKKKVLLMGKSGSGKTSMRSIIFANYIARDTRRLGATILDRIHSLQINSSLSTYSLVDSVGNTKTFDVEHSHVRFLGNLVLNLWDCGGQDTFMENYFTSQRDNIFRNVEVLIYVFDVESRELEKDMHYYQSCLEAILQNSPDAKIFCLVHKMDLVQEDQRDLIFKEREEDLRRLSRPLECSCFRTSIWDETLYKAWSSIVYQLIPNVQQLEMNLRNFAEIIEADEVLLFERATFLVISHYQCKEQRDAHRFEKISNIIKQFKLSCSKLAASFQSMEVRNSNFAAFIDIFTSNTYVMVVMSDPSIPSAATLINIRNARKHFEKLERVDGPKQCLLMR
UniProt Q9NQG5, sequence (Q9NQG5 whole entry, looked up): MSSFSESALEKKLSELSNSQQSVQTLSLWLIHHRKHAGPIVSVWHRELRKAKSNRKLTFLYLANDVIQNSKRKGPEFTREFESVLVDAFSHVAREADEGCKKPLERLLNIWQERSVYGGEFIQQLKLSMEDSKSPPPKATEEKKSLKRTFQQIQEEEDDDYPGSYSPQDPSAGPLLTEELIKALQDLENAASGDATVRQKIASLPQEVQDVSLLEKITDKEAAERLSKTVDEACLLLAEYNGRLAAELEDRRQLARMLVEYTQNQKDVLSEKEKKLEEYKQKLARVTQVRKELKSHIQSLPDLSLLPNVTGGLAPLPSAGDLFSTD
UniProt Q9H4A4, sequence (Q9H4A4 whole entry, looked up): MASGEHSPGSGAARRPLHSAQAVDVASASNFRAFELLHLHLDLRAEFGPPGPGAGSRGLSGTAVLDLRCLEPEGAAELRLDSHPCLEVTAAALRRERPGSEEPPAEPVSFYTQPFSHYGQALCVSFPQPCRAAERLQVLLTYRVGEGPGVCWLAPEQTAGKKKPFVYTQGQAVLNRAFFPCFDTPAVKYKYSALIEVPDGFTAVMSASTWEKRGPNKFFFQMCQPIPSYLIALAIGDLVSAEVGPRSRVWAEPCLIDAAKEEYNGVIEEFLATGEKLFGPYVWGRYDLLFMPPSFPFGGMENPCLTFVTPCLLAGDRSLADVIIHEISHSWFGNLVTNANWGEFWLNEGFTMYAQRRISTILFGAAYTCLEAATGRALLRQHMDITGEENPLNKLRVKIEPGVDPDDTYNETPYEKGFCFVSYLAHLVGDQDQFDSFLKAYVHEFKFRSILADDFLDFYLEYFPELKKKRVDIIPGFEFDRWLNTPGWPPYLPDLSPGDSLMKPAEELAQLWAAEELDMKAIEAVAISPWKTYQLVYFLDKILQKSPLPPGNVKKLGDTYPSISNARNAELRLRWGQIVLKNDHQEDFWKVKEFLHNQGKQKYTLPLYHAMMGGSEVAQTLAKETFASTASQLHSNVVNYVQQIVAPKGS
UniProt Q92696, sequence (Q92696 whole entry, looked up): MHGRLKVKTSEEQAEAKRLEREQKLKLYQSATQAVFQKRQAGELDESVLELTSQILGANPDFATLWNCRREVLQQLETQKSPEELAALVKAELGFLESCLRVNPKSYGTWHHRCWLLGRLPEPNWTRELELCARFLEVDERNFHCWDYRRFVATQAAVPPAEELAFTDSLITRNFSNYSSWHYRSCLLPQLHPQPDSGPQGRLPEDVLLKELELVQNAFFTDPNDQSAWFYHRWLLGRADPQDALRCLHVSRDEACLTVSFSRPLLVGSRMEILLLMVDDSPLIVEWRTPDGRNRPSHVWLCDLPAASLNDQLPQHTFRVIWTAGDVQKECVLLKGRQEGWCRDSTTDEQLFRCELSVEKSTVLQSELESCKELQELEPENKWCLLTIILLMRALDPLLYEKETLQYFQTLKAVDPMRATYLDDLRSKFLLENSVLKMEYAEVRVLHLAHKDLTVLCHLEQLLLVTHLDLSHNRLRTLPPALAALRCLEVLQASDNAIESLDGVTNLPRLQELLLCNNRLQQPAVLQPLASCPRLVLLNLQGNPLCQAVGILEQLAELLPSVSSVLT
UniProt Q8N5L8, sequence (Q8N5L8 whole entry, looked up): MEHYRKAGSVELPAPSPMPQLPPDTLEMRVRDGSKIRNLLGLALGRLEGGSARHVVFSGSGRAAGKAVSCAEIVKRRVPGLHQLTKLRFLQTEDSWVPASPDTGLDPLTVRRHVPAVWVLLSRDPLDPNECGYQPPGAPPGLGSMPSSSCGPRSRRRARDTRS

log2 fold change, inactive:
RAB8B (UniProt Q92930) 0.028, RPS20 isoform 2 (UniProt P60866) -0.103, RAC1 (UniProt P63000) -0.053, SEC16A isoform 5 (UniProt O15027) -0.136, RPRD1B (UniProt Q9NQG5) 0, ROCK2 (UniProt O75116) -0.037, RALY (UniProt Q9UKM9) -0.315, SETD3 (UniProt Q86TU7) -0.007, RBIS (UniProt Q8N0T1) -0.038, RBM26 isoform 2 (UniProt Q5T8P6) -0.086

What follows are targets tested with C=CC(=O)N1CCC[C@@H](n2nc(-c3ccc(Oc4ccccc4)cc3)c3c(N)ncnc32)C1 [ibrutinib] in the same assay as above.
Outline: as §1

log2 fold change, inactive:
RPS12 (UniProt P25398) 0.036, RUNX1 isoform 8 (UniProt Q01196) 0.058, RAB9A (UniProt P51151) 0.018, RPS9 (UniProt P46781) -0.025, SCG3 (UniProt Q8WXD2) 0.035, RNPEP (UniProt Q9H4A4) -0.018, SCCPDH (UniProt Q8NBX0) 0.061, RABGGTA (UniProt Q92696) -0.021, RRAGB (UniProt Q5VZM2) 0.029, RPS21 (UniProt P63220) -0.035, RPP25L (UniProt Q8N5L8) 0.021, SCAF11 (UniProt Q99590) 0.099, RGS10 (UniProt O43665) 0.047

— the supplement of paper PMC10849652
